Screens: PubChem BioAssay, National Center for Advancing Translational Sciences (NCATS)
Cycloheximide cs = counter-screen hit for Shiga toxin inhibitors, cycloheximide. max response, %. cell reporter, cycloheximide protein synthesis inhibition counterscreen. hit rate 12% among 300,000; in the data active = max response mostly above about 13%, no sharp cut-off; inactive = mostly below about 14%; note: read at 38.3 µM for the half of the compounds with a filed dose
Pf growth 48h = P. falciparum growth inhibition at 48 hours (one generation) | hit rate 5.9% among 310,000 | Potency, µM (series often up to 28.7 µM), most hits filed as inhibitors | P. falciparum luciferase growth in erythrocytes, 48 h
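Growth was read as firefly luciferase luminescence after a 48 h, 37 C, 5% CO2 exposure of compounds to reporter-bearing P. falciparum cultures (0.1% parasitemia, 2% hematocrit final) in Albumax-supplemented RPMI 1640.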
Pf growth 96h = P. falciparum growth inhibition at 96 hours; P. falciparum luciferase reporter growth, 96 h; Potency, µM (doses to about 28.7 µM), usual class: inhibitors; hit rate 6.9% among 320,000; AID 504834
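Compounds incubated with erythrocytes infected by luciferase-expressing P. falciparum (2% hematocrit, 0.05% parasitemia final) for 96 hours, 37 C in 5% CO2. Growth inhibition scored as decreased luciferase luminescence.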
Shiga toxin inh = blocks Shiga toxin action in Vero cells. Vero cells, Shiga toxin protein synthesis inhibition reporter. inhibition, % at 38.7 µM. hit rate 9.2% among 290,000; in the data active = inhibition mostly above about 28%, no sharp cut-off; inactive = mostly below about 43%
A number is an active result. Only some compounds are listed: those with a hit (about 21% of all), similar ones and a draw of the others. Unless noted, calls come from the whole dose curve; as a rule, active = well fitted inhibition curve with a large enough effect; inconclusive = small, poorly fitted or top-dose-only effect, or another doubt; inactive = no such curve, though single readings can be large or run the other way.

How did CC(Sc1nnc2ccccn12)C(=O)N1CCc2ccccc2C1 (stereo unspecified) do in these assays?
Cycloheximide cs: 20; Pf growth 96h: inactive; Shiga toxin inh: inactive

How did CC(O)CN(Cc1cccc(Cl)c1)CC(C)O (stereo unspecified) do in these assays?
Cycloheximide cs: inactive; Pf growth 48h: inactive; Pf growth 96h: inactive; Shiga toxin inh: inactive

How did COc1ccc(C2c3ccc(O)cc3Oc3ncn4nc(-c5ccco5)nc4c32)cc1OC (stereo unspecified) do in these assays?
Cycloheximide cs: inactive; Pf growth 48h: inconclusive; Pf growth 96h: inactive; Shiga toxin inh: inactive

How did Cc1ccc(C(=O)NCCC(=O)N2CCCC2)cc1 do in these assays?
Cycloheximide cs: 37.5; Pf growth 48h: inactive; Pf growth 96h: inactive; Shiga toxin inh: 40.9

Results for O=[N+]([O-])c1ccc2nc(C3CCCCC3)[nH]c2c1 ?
Cycloheximide cs: 18.2; Pf growth 48h: inactive; Pf growth 96h: inconclusive; Shiga toxin inh: 46.0

Results for Cc1ccc(-c2ccccc2)n1-c1ccc(C(=O)O)cc1 ?
Cycloheximide cs: 15; Pf growth 48h: inactive; Pf growth 96h: inactive; Shiga toxin inh: inactive

Results for Fc1ccccc1/C=N/Nc1nc(-c2ccccn2)nc2ccccc12 ?
Cycloheximide cs: inactive; Pf growth 48h: 2.3µM; Pf growth 96h: inconclusive; Shiga toxin inh: inactive

Results for COc1ccc([N+](=O)[O-])cc1NC(=O)C1CCCN1S(=O)(=O)c1cccs1 (stereo unspecified) ?
Pf growth 48h: inconclusive; Pf growth 96h: inactive

Results for COc1cc(NC(=O)c2nnn(Cc3ccc(SC)cc3)c2N)cc(OC)c1 ?
Cycloheximide cs: inactive; Pf growth 96h: 12µM; Shiga toxin inh: inactive

What do the screens show for `COC1C(OC(=O)c2ccc(C)[nH]2)C(O)C(Oc2ccc3c(O)c(NC(=O)c4ccc(O)c(CC=C(C)C)c4)c(=O)oc3c2Cl)OC1(C)C` (stereo unspecified)?
Cycloheximide cs: inactive; Pf growth 48h: 5.9µM; Pf growth 96h: inconclusive; Shiga toxin inh: inactive

What do the screens show for `O=C(/C=C/c1c(Cl)cccc1Cl)n1cccn1`?
Cycloheximide cs: 9.8; Pf growth 48h: inactive; Pf growth 96h: inactive; Shiga toxin inh: inactive

How did O=C(COc1ccc2ccccc2c1)Nc1ccc(S(=O)(=O)N2CCCCCC2)cc1 do in these assays?
Cycloheximide cs: inactive; Pf growth 48h: 11.7µM; Pf growth 96h: inconclusive; Shiga toxin inh: inactive

Results for CCCCCCNC(=O)Cc1ccc(Br)cc1 ?
Cycloheximide cs: inactive; Pf growth 48h: inactive; Pf growth 96h: inactive; Shiga toxin inh: inactive

What do the screens show for `CC(O)Cc1cn([C@@H](CCCCNC(=O)OC(C)(C)C)C(=O)N2CCN(C(=O)OC(C)(C)C)CC2)nn1` (stereo partly specified)?
Cycloheximide cs: inactive; Pf growth 48h: inactive; Pf growth 96h: inactive; Shiga toxin inh: inactive

Results for NCCCCCc1nnc(SCC(N)=O)o1 ?
Cycloheximide cs: inactive; Pf growth 48h: inconclusive; Pf growth 96h: inactive; Shiga toxin inh: inactive

Results for COc1ccc(C)cc1NC(=O)Nc1ccc2c(c1)CCC2 ?
Cycloheximide cs: 24.1; Pf growth 48h: inactive; Pf growth 96h: inactive; Shiga toxin inh: inactive

What do the screens show for `O=C(CCCc1ccccc1)NCc1cn2ccsc2n1`?
Cycloheximide cs: 16.9; Pf growth 48h: inactive; Pf growth 96h: inactive; Shiga toxin inh: inactive

How did CCOc1ccc(CCNC(=O)COC(=O)c2ccc(Br)o2)cc1OCC do in these assays?
Pf growth 48h: inactive; Pf growth 96h: inconclusive

What do the screens show for `COc1ccc2nc(NC(=O)c3cccnc3SC)sc2c1`?
Cycloheximide cs: 61; Pf growth 48h: inactive; Pf growth 96h: inactive; Shiga toxin inh: 35

How did CO[C@H]1[C@@H](OC(N)=O)[C@H](O)[C@@H](Oc2ccc3c(O)c(NC(=O)c4ccc(O)c(CC=C(C)C)c4)c(=O)oc3c2C)OC1(C)C do in these assays?
Pf growth 48h: inactive; Pf growth 96h: inactive

What do the screens show for `CS(=O)(=O)c1ccccc1COC(=O)Nc1ccc(Cl)cc1`?
Cycloheximide cs: 21; Pf growth 48h: inactive; Pf growth 96h: inactive; Shiga toxin inh: inactive

What do the screens show for `COCCn1cnnc1SCC(=O)Nc1cccc(S(=O)(=O)N(C)c2ccccc2)c1`?
Cycloheximide cs: inactive; Pf growth 48h: inconclusive; Pf growth 96h: inconclusive; Shiga toxin inh: inactive

What do the screens show for `O=C(CCCc1ccccc1)NCCc1ccccc1`?
Cycloheximide cs: 44.8; Pf growth 48h: inactive; Pf growth 96h: inactive; Shiga toxin inh: 84.4

How did CC(C)(C)NS(=O)(=O)c1cccc(S(=O)(=O)c2cccc(S(=O)(=O)NC(C)(C)C)c2)c1 do in these assays?
Cycloheximide cs: inactive; Pf growth 48h: inconclusive; Pf growth 96h: inconclusive; Shiga toxin inh: inactive

Results for COC(=O)Cc1c(C)c2ccc(OCc3nn[nH]n3)c(C)c2oc1=O ?
Cycloheximide cs: inactive; Pf growth 48h: inactive; Shiga toxin inh: inactive

What do the screens show for `CC(C)CC1NC(C(=O)O)Cc2c1[nH]c1ccccc21` (stereo unspecified)?
Cycloheximide cs: inactive; Pf growth 48h: inactive; Pf growth 96h: inconclusive; Shiga toxin inh: inactive

Results for CNC(=O)c1cc(S(=O)(=O)Nc2ccc3c(c2)OCO3)ccc1C ?
Cycloheximide cs: inactive; Pf growth 48h: inactive; Pf growth 96h: inactive; Shiga toxin inh: inactive

Results for CN(C)c1ccc(C(CNC(=O)Cc2cccc3ccccc23)N(C)C)cc1 (stereo unspecified) ?
Cycloheximide cs: inactive; Pf growth 48h: inactive; Pf growth 96h: inactive; Shiga toxin inh: inactive

How did CC(=O)Nc1cccc(NC(=O)CSc2nc(C)c(C)c(C)c2C#N)c1 do in these assays?
Cycloheximide cs: 11; Pf growth 48h: inactive; Shiga toxin inh: inactive

Results for O=C(C1COc2ccccc2O1)N1CCN(Cc2ccccc2)CC1 (stereo unspecified) ?
Cycloheximide cs: inactive; Pf growth 48h: inactive; Pf growth 96h: 8.3µM

How did CC(C)(C)OC(=O)N/N=C\c1ccc(OC(=O)c2cccs2)cc1 do in these assays?
Cycloheximide cs: inactive; Pf growth 48h: inactive; Pf growth 96h: 12µM; Shiga toxin inh: 97

What do the screens show for `Nc1ccc2nc(-c3ccc(-c4nc5ccc(N)cc5[nH]4)cc3)[nH]c2c1`?
Cycloheximide cs: inactive; Pf growth 48h: 12µM; Pf growth 96h: 2.3µM; Shiga toxin inh: inactive

Results for COc1ccccc1NC(=O)C(C)OC(=O)CCCc1c[nH]c2ccccc12 (stereo unspecified) ?
Pf growth 48h: inactive; Pf growth 96h: inactive

Results for COc1ccccc1N1CCN(Cc2nc(N)nc(Nc3ccc(C)c(Cl)c3)n2)CC1 ?
Cycloheximide cs: inactive; Pf growth 48h: inconclusive; Pf growth 96h: inconclusive; Shiga toxin inh: inactive

How did O=c1[nH]c(/C=C/c2ccccc2Cl)nc2ccccc12 do in these assays?
Cycloheximide cs: 40; Pf growth 96h: inconclusive; Shiga toxin inh: 106

Results for O=C(COc1ccccc1)N/N=C/c1cc2c(cc1[N+](=O)[O-])OCO2 ?
Cycloheximide cs: 23; Pf growth 96h: inconclusive; Shiga toxin inh: inactive

Results for O=C(NNc1c2ccccc2nc2ccccc12)C12CC3CC(CC(C3)C1)C2 ?
Cycloheximide cs: inactive; Pf growth 48h: inconclusive; Pf growth 96h: 13µM; Shiga toxin inh: inactive
